About 79,000 compounds went through this panel and 15% of them were active in at least one assay; those are over-represented in the sample as a whole. Active and inactive are the calls of the source. Rule as the data show it: active = growth inhibition above about 70%; inactive = the rest.
Key:
[1] = NCI Yeast Anticancer Drug Screen. Data for the rad52 strain (AID 147);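 also: 0% = growth of vehicle-treated control cultures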; conditions: S. cerevisiae rad52 mutant growth inhibition, hits give high values
Procedure, shortened: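 The repair-mutant yeast strain was incubated with compounds, then growth was read and inhibition derived relative to vehicle.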

[2] = NCI Yeast Anticancer Drug Screen. Data for the wt1 strain (AID 149);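 also: 0% = growth of vehicle-treated wt1 cultures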; conditions: S. cerevisiae wt1 strain (SPY 50644) growth inhibition, hits give high values
Procedure, shortened: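 Vehicle-normalised growth inhibition; strain wt1; compound exposure.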

[3] = NCI Yeast Anticancer Drug Screen. Data for the rad50EPP+ strain (AID 151);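 also: 0% = growth of vehicle-treated control cultures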; conditions: S. cerevisiae rad50 mutant strain, hits give high values
Procedure, shortened: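 Vehicle-normalised growth inhibition; rad50EPP+ yeast strain, altered in DNA damage repair, compound-treated.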

[4] = NCI Yeast Anticancer Drug Screen. Data for the mgt1 strain (AID 153); conditions: S. cerevisiae mgt1 mutant growth inhibition, hits give high values
Procedure, shortened: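 Vehicle-normalized growth inhibition is determined in mgt1 yeast, a strain selected for a defined alteration in DNA repair or cell cycle control.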

[5] = NCI Yeast Anticancer Drug Screen. Data for the rad50 strain (AID 155);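 also: 0% = growth of vehicle-only cultures of the same strain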; conditions: S. cerevisiae rad50 strain growth inhibition, hits give high values
Procedure, shortened: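 A DNA repair-deficient yeast mutant serves as the test organism; compound-induced growth inhibition is calculated against vehicle-treated cells.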

[6] = NCI Yeast Anticancer Drug Screen. Data for the mec2-1 strain (AID 157); conditions: S. cerevisiae mec2-1 strain, hits give high values
Procedure, shortened: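 Mutant yeast (mec2-1) grown with compound; growth inhibition relative to vehicle control reported.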

[7] = NCI Yeast Anticancer Drug Screen. Data for the rad14 strain (AID 159);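 also: 0% = growth of vehicle-treated control cultures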; conditions: S. cerevisiae rad14 strain growth inhibition, hits give high values
Procedure, shortened: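 Vehicle-treated cultures served as the baseline for growth inhibition of a DNA repair-mutant yeast strain exposed to each compound.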

[8] = NCI Yeast Anticancer Drug Screen. Data for the sgs1 mgt1 strain (AID 161);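 also: 0% = growth of cultures given vehicle only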; conditions: S. cerevisiae sgs1 mgt1 strain, hits give high values
Procedure, shortened: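 Percent growth inhibition was derived by comparing compound-exposed mutant yeast with vehicle-exposed cultures. The strain carries alterations in DNA damage repair.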

[9] = NCI Yeast Anticancer Drug Screen. Data for the CLN2oe strain (AID 163);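 also: 0% = growth of vehicle-only control cultures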; conditions: S. cerevisiae CLN2oe strain, hits give high values
Procedure, shortened: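 Compounds are applied to yeast harbouring a defined cell-cycle control change; reduced growth compared with vehicle-treated controls gives the value.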

[10] = NCI Yeast Anticancer Drug Screen. Data for the cln2 rad14 strain (AID 165);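 also: 0% = growth equal to vehicle treated cultures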; conditions: S. cerevisiae cln2 rad14 strain, hits give high values
Procedure, shortened: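 Readout is yeast growth inhibition versus vehicle-treated controls, using a strain with cln2 and rad14 alterations exposed to compound.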

[11] = NCI Yeast Anticancer Drug Screen. Data for the bub3 strain (AID 167); conditions: S. cerevisiae bub3 mutant strain, hits give high values
Procedure, shortened: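 Inhibition values come from growth of compound-treated mutant yeast normalised to vehicle-treated controls.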

[12] = NCI Yeast Anticancer Drug Screen. Data for the wt2 strain (AID 169);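 also: 0% = growth of vehicle-treated yeast cultures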; conditions: S. cerevisiae wt2 strain growth inhibition, hits give high values
Procedure, shortened: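 Against vehicle-treated controls, the growth of yeast exposed to each compound was compared, and the inhibition was recorded.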

[13] = NCI Yeast Anticancer Drug Screen. Data for the mlh1 rad18 strain (AID 175); conditions: S. cerevisiae mlh1 rad18 strain growth inhibition, hits give high values
Procedure, shortened: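 Genetically defined yeast (DNA repair-deficient) exposed to compounds; growth inhibition determined relative to vehicle.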

[14] = NCI Yeast Anticancer Drug Screen. Data for the rad18 strain (AID 177); conditions: S. cerevisiae rad18 mutant growth inhibition, hits give high values
Procedure, shortened: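 Vehicle-treated cultures served as the baseline for scoring compound-induced growth inhibition in DNA-repair-mutant yeast.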

[15] = NCI Yeast Anticancer Drug Screen. Data for the sgs1 strain (AID 173);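 also: 0% = growth of vehicle-only control cultures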; conditions: S. cerevisiae sgs1 mutant, hits give high values
Procedure, shortened: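 Each compound was added to cultures of the altered yeast strain. Growth was recorded, and inhibition was derived by comparison with vehicle controls.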

[16] = at 5.0 µM (retest, dose inferred, filed as 0.5)
[17] = at 50.0 µM (retest, dose inferred, filed as 5.0)

Measured: growth inhibition

c1c[nH]c(CN2CCN(Cc3ncc[nH]3)CC2)n1
active: [1]; at 3.7 µM 72% | [1]; at 11.0 µM 96% | [1]; at 33.0 µM 97% | [1]; at 100.0 µM 98% | [2]; at 11.0 µM 97% | [2]; at 33.0 µM 98% | [2]; at 100.0 µM 99% | [3]; at 11.0 µM 92% | [3]; at 33.0 µM 97% | [3]; at 100.0 µM 98% | [4]; at 11.0 µM 96% | [4]; at 33.0 µM 97% | [4]; at 100.0 µM 99% | [5]; at 3.7 µM 93% | [5]; [16] 89% | [5]; at 11.0 µM 97% | [5]; at 33.0 µM 97% | [5]; [17] 99% | [5]; at 50.0 µM 97.4% | [5]; at 100.0 µM 98% | [6]; at 11.0 µM 94% | [6]; at 33.0 µM 98% | [6]; [17] 98% | [6]; at 50.0 µM 97.7% | [6]; at 100.0 µM 98% | [7]; at 11.0 µM 95% | [7]; at 33.0 µM 98% | [7]; at 100.0 µM 99% | [8]; [17] 99% | [8]; at 50.0 µM 98.5% | [9]; at 11.0 µM 96% | [9]; at 33.0 µM 98% | [9]; at 100.0 µM 98% | [10]; [17] 99% | [10]; at 50.0 µM 98.7% | [11]; at 11.0 µM 97% | [11]; at 33.0 µM 97% | [11]; [17] 99% | [11]; at 50.0 µM 97.8% | [11]; at 100.0 µM 98% | [12]; at 11.0 µM 98% | [12]; at 33.0 µM 99% | [12]; at 100.0 µM 99% | [13]; [17] 98% | [13]; at 50.0 µM 98% | [14]; at 11.0 µM 96% | [14]; at 33.0 µM 98% | [14]; at 100.0 µM 98%
inactive: [1]; at 1.2 µM 0% | [2]; at 1.2 µM -1% | [2]; at 3.7 µM 7% | [3]; at 1.2 µM -3% | [3]; at 3.7 µM 3% | [4]; at 1.2 µM -6% | [4]; at 3.7 µM 2% | [5]; at 1.2 µM 4% | [6]; at 1.2 µM -5% | [6]; at 3.7 µM -1% | [6]; [16] 26% | [7]; at 1.2 µM -4% | [7]; at 3.7 µM 18% | [8]; [16] 34% | [9]; at 1.2 µM -3% | [9]; at 3.7 µM 12% | [10]; [16] -69% | [11]; at 1.2 µM -6% | [11]; at 3.7 µM 27% | [11]; [16] 1% | [12]; at 1.2 µM -1% | [12]; at 3.7 µM 54% | [13]; [16] 46% | [14]; at 1.2 µM 0% | [14]; at 3.7 µM 64%

CCN1CCC(O)(c2ccc(Oc3ccc(C)cc3)cc2)C(C(=O)c2ccc(Oc3ccc(C)cc3)cc2)C1 (stereo unspecified)
active: [1]; at 11.0 µM 96% | [1]; at 33.0 µM 95% | [1]; at 100.0 µM 93% | [2]; at 11.0 µM 97% | [2]; at 33.0 µM 96% | [2]; at 100.0 µM 94% | [3]; at 11.0 µM 96% | [3]; at 33.0 µM 94% | [3]; at 100.0 µM 93% | [4]; at 11.0 µM 98% | [4]; at 33.0 µM 96% | [4]; at 100.0 µM 95% | [5]; at 11.0 µM 97% | [5]; at 33.0 µM 95% | [5]; [17] 96% | [5]; at 50.0 µM 85.6% | [5]; at 100.0 µM 94% | [6]; at 11.0 µM 98% | [6]; at 33.0 µM 97% | [6]; [17] 97% | [6]; at 50.0 µM 92% | [6]; at 100.0 µM 94% | [7]; at 11.0 µM 96% | [7]; at 33.0 µM 95% | [7]; at 100.0 µM 92% | [8]; at 50.0 µM 88.8% | [9]; at 11.0 µM 98% | [9]; at 33.0 µM 96% | [9]; at 100.0 µM 91% | [10]; at 50.0 µM 88.2% | [11]; at 11.0 µM 97% | [11]; at 33.0 µM 96% | [11]; at 50.0 µM 89% | [11]; at 100.0 µM 95% | [12]; at 11.0 µM 97% | [12]; at 33.0 µM 96% | [12]; at 100.0 µM 86% | [15]; at 11.0 µM 97% | [15]; at 33.0 µM 96% | [15]; at 100.0 µM 93% | [13]; [17] 95% | [13]; at 50.0 µM 91% | [14]; at 11.0 µM 97% | [14]; at 33.0 µM 96% | [14]; at 100.0 µM 93%
inactive: [1]; at 1.2 µM -28% | [1]; at 3.7 µM -32% | [2]; at 1.2 µM -44% | [2]; at 3.7 µM -31% | [3]; at 1.2 µM -17% | [3]; at 3.7 µM 15% | [4]; at 1.2 µM -7% | [4]; at 3.7 µM 6% | [5]; at 1.2 µM -21% | [5]; at 3.7 µM -20% | [5]; [16] 18% | [6]; at 1.2 µM -9% | [6]; at 3.7 µM -1% | [6]; [16] 2% | [7]; at 1.2 µM -38% | [7]; at 3.7 µM -9% | [8]; [16] 16% | [8]; [17] -2% | [9]; at 1.2 µM 29% | [9]; at 3.7 µM 22% | [10]; [16] 18% | [10]; [17] 10% | [11]; at 1.2 µM 0% | [11]; at 3.7 µM 23% | [11]; [16] 14% | [11]; [17] 15% | [12]; at 1.2 µM -7% | [12]; at 3.7 µM -19% | [15]; at 1.2 µM -18% | [15]; at 3.7 µM -22% | [13]; [16] 21% | [14]; at 1.2 µM -20% | [14]; at 3.7 µM 5%
